Test results taken from PubChem BioAssay (Tox21).
Results filed as inconclusive are left out. Activity calls are given as the source filed them. Unless noted, calls come from the whole dose curve; as a rule, active = well fitted curve in the direction sought with a large enough effect in the repeat runs; inconclusive = weak or mixed curves; inactive = no such curve, though single readings can be large; an effect the other way counts as inactive or inconclusive.

Tests used:
[1] = molecular target: Thyrotropin receptor (Homo sapiens) (UniProt P16473); assay: qHTS assay to identify small molecule antagonists of the thyroid stimulating hormone receptor (TSHR) signaling pathway (AID 1259385; calls by dose curve; note: nearly all actives have a fitted effect of over 20% in size)
Chain of Thyrotropin receptor (Homo sapiens) (P16473 whole entry, looked up): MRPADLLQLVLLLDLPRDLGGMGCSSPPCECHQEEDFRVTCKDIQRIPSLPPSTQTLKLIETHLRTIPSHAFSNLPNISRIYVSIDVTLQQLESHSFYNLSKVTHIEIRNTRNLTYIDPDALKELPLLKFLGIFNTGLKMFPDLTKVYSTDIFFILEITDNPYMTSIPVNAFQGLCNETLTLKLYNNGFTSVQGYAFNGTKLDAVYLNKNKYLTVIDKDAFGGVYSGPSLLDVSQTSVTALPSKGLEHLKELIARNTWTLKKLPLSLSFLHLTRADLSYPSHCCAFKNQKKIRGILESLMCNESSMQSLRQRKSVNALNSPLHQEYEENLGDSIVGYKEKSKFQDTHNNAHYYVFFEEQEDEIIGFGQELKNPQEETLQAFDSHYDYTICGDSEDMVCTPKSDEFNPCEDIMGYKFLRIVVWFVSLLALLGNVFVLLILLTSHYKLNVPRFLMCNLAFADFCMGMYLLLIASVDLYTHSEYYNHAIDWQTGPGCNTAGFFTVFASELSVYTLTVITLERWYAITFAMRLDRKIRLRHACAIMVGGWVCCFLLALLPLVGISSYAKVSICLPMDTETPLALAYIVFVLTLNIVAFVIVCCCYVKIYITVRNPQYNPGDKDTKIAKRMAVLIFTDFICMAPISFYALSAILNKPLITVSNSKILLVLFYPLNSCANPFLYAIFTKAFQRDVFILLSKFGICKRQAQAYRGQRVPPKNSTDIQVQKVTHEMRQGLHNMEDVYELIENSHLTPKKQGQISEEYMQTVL
In short: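 TSHR-HEK293 cells (800/well) plated 18 h, then compounds with Ro20-1724 and TSH at 1.5 ng/mL final, 30 min at room temperature. cAMP quantified by HTRF (cAMP-d2/anti-cAMP-cryptate, 1 h); 15 concentrations in triplicate.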

[2] = qHTS assay to identify small molecule agonists of the estrogen receptor alpha (ER-alpha) signaling pathway in the presence of an antagonist - cell viability counter screen (AID 1259386);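 note: series mostly up to about 92 µM; cells exposed to compounds for 22 h at 37 °C before the viability read; nearly all actives have a fitted effect of over 30% in size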
In short: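 Fluorescent CellTiter-Fluor viability signal from VM7Luc4E2 cells, with the reagent added during the final hour of a 22hr compound exposure at 37C in the presence of 10.0nM ICI-182,780.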

[3] = molecular target: Progesterone receptor (Homo sapiens) (UniProt P06401); assay: qHTS assay to identify small molecule agonists of the progesterone receptor (PR) signaling pathway (AID 1346784; calls by dose curve; note: nearly all actives have a fitted effect of over 30% in size; note: potency is the fitted concentration of half-maximal effect)
Chain of Progesterone receptor (Homo sapiens) (P06401 whole entry, looked up): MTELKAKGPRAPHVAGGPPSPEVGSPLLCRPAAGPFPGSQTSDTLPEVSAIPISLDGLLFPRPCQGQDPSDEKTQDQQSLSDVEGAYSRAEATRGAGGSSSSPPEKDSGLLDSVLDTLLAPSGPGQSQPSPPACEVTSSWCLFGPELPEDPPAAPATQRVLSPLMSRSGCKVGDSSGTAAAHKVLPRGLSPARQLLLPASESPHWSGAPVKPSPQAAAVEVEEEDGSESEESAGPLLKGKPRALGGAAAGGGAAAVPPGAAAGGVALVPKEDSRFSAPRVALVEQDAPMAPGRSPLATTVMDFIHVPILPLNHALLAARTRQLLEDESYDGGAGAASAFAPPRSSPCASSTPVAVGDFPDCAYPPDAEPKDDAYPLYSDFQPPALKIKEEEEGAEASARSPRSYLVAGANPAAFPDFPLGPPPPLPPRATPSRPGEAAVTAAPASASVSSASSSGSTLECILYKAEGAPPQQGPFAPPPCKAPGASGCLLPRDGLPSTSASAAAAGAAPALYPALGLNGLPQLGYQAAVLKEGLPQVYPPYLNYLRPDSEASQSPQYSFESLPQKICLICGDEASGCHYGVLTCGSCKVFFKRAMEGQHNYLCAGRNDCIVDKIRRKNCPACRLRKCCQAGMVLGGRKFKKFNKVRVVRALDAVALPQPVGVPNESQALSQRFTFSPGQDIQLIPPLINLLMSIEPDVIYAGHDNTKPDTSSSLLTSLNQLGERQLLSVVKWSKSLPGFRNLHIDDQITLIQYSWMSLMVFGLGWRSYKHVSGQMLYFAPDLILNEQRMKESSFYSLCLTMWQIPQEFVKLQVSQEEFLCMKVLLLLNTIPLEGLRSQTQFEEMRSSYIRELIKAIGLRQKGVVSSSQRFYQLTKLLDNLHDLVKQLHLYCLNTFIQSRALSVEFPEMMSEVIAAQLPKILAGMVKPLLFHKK
In short: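 Fluorescence from LiveBLAzer B/G FRET substrate cleavage (2 hr, RT) reported PR activation in PR-UAS-bla HEK 293T cells treated 16 hr at 37C/5% CO2 with compounds; medium contained 2% charcoal-stripped FBS.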

[4] = molecular target: Progesterone receptor (Homo sapiens) (UniProt P06401); assay: qHTS assay to identify small molecule antagonists of the progesterone receptor (PR) signaling pathway (AID 1346795; active = well fitted inhibition curve with a large enough effect in the signal ratio in the repeat runs, not every such curve was filed as active; the % refers to the signal ratio)
In short: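 Fluorescence intensity measured 2 hr after adding beta-lactamase FRET substrate to PR-UAS-bla HEK293T cells that had been co-treated 16 hr with compound and 1 nM R5020 (final concentration) in 2% charcoal-stripped FBS.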

[5] = qHTS assay to identify small molecule antagonists of the TGF-beta/Smad signaling pathway - cell viability counter screen (AID 1346824); note: nearly all actives have a fitted effect of over 50% in size
In short: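 SBE-bla HEK 293T cells, incubated overnight, then compound plus 0.25 ng/mL TGF-beta1 (stock added) for 5 hr at 37 C. Viability was read in the same wells by CellTiter-Glo luminescence after 30 min at room temperature.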

[6] = qHTS assay to identify small molecule agonists of the TGF-beta/Smad signaling pathway - cell viability counter screen (AID 1346829); note: top concentration of the series differs between compounds; nearly all actives have a fitted effect of over 45% in size
In short: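 After overnight seating at 37 C and 5% CO2, reporter cells got compounds for 5 hr and FRET substrate for 2 hr; cell viability then came from CellTiter-Glo luminescence.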

[7] = qHTS assay to identify small molecule agonists of the TGF-beta/Smad signaling pathway (AID 1346859; active = well fitted activation curve with a large enough effect in the signal ratio in the repeat runs, not every such curve was filed as active; the % refers to the signal ratio; note: series mostly up to about 77 µM)
In short: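 After overnight seeding, SBE-bla HEK 293T cells are dosed with compounds in DMSO and kept 5 hr at 37 C, 5% CO2. LiveBLAzer-type FRET substrate is then applied for 2 hr at room temperature.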

[8] = molecular target: Thyrotropin-releasing hormone receptor (Homo sapiens) (UniProt P34981); assay: qHTS assay to identify small molecule agonists of the thyrotropin-releasing hormone receptor (TRHR) signaling pathway (AID 1346891; calls by dose curve; note: series mostly up to about 58 µM)
Chain of Thyrotropin-releasing hormone receptor (Homo sapiens) (P34981 whole entry, looked up): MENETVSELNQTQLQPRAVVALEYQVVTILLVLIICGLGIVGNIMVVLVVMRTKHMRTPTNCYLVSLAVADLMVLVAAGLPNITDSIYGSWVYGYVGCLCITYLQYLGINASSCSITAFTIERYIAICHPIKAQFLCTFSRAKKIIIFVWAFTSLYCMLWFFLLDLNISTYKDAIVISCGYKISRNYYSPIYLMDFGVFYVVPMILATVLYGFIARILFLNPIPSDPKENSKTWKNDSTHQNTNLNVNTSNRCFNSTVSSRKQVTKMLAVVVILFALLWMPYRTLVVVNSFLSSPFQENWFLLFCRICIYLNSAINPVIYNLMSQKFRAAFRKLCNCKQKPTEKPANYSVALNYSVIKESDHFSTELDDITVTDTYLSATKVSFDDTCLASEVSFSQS
In short: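 Compounds were tested as agonists at 15 concentrations, in triplicate, on TRHR-Hek293 cells; calcium-sensitive dye fluorescence was recorded for 3 min following addition.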

[9] = Human pregnane X receptor (PXR) small molecule agonists, qHTS cell viability counter screen (AID 1346977); note: nearly all actives have a fitted effect of over 50% in size
In short: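 Viability counter screen: CellTiter-Fluor signal in PXR-Luc HepG2 cells, 24hr compound exposure, 37C, 5% CO2.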

[10] = Caspase-3/7 induction in CHO-K1 cells by small molecules, qHTS cell viability counter screen (AID 1346979); note: nearly all actives have a fitted effect of over 35% in size; note: potency is the fitted concentration of half-maximal effect
In short: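 Viability readout by fluorescence (CellTiter-Fluor) on wild-type CHO-K1 cells exposed for 16hr at 37C and 5% CO2 to compounds delivered in DMSO; reagent incubated 1hr before reading.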

[11] = Caspase-3/7 induction in CHO-K1 cells by small molecules, qHTS assay (AID 1346980); note: nearly all actives have a fitted effect of over 15% in size
In short: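 Wild-type CHO-K1 cells exposed to compounds for 17hr at 37 C, 5% CO2. Caspase-3/7 activity then measured by Caspase-Glo 3/7 luminescence after 30min at room temperature.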

[12] = Caspase-3/7 induction in HepG2 cells by small molecules, qHTS cell viability counter screen (AID 1346981); note: series mostly up to about 92 µM; nearly all actives have a fitted effect of over 30% in size
In short: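 Counter screen for cytotoxicity: HepG2 exposed 16 hr to compounds, then CellTiter-Fluor viability signal (fluorescence, 1 hr reagent incubation).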

[13] = molecular target: Nuclear receptor subfamily 1 group I member 2 (Homo sapiens) (UniProt O75469); assay: Human pregnane X receptor (PXR) small molecule agonists, qHTS assay (AID 1346982); note: nearly all actives have a fitted effect of over 35% in size; note: potency is the fitted concentration of half-maximal effect
Chain of Nuclear receptor subfamily 1 group I member 2 (Homo sapiens) (O75469 whole entry, looked up): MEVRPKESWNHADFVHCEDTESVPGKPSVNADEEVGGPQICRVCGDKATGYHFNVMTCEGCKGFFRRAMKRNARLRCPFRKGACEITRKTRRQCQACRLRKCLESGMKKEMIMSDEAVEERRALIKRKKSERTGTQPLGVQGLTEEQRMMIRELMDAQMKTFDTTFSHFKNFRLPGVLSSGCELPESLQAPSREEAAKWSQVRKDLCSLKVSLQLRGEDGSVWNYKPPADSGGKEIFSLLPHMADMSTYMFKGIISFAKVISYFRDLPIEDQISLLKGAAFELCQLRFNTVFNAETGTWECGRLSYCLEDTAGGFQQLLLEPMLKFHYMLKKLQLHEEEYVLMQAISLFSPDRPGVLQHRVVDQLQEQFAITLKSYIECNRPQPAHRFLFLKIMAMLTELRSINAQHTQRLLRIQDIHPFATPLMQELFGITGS
In short: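 Luminescence (ONE-Glo, 30 min RT) after 24 hr compound exposure of PXR-Luc HepG2 cells; cells rested 5 hr post-plating in 5% charcoal-stripped FBS medium.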

[14] = qHTS assay to identify small molecule agonists of the progesterone receptor (PR) signaling pathway - cell viability counter screen (AID 1346799; calls by dose curve; note: nearly all actives have a fitted effect of over 45% in size)
In short: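 In parallel with the beta-lactamase readout, cytotoxicity toward PR-UAS-bla HEK293T cells was measured by CellTiter-Glo luminescence following 16 hr compound incubation in 2% charcoal-stripped FBS medium.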

[15] = molecular target: Thyrotropin-releasing hormone receptor (Homo sapiens) (UniProt P34981); assay: qHTS assay to identify small molecule antagonists of the thyrotropin-releasing hormone receptor (TRHR) signaling pathway (AID 1346877; active = well fitted inhibition curve with a large enough effect in the repeat runs, not every such curve was filed as active; note: series mostly up to about 51 µM)
In short: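 In this cell-based calcium flux format, HEK293 cells expressing TRHR received test compound for 5 min before the agonist TRH (1 nM final). Dye loading lasted 2 h at 37 °C.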

[16] = Caspase-3/7 induction in HepG2 cells by small molecules, qHTS assay (AID 1346978); note: nearly all actives have a fitted effect of over 15% in size
In short: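 Wild-type HepG2 cells, 2,000/well, settled 5 hr at 37 C and 5% CO2, then compound-treated for 17 hr; caspase-3/7 activity read by luminescent Caspase-Glo 3/7 after 30 min at room temperature.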

[17] = qHTS assay to identify small molecule antagonists of the progesterone receptor (PR) signaling pathway - cell viability counter screen (AID 1346798); note: series mostly up to about 92 µM; nearly all actives have a fitted effect of over 50% in size
In short: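 CellTiter-Glo luminescence; PR-UAS-bla HEK293T, 3,000 cells/well; compound + R5020, 16 hr, 37C/5% CO2; 30 min RT before read.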

[18] = molecular target: Nuclear receptor subfamily 1 group I member 2 (Rattus norvegicus) (UniProt Q9R1A7); assay: Rat pregnane X receptor (rPXR) activation by small molecules, qHTS assay (AID 1346983); settings: rPXR luciferase reporter cells, One-Glo luminescence, 24 h; max activation: stronger effect = higher value; note: nearly all actives have a fitted effect of over 20% in size
Chain of Nuclear receptor subfamily 1 group I member 2 (Rattus norvegicus) (Q9R1A7 whole entry, looked up): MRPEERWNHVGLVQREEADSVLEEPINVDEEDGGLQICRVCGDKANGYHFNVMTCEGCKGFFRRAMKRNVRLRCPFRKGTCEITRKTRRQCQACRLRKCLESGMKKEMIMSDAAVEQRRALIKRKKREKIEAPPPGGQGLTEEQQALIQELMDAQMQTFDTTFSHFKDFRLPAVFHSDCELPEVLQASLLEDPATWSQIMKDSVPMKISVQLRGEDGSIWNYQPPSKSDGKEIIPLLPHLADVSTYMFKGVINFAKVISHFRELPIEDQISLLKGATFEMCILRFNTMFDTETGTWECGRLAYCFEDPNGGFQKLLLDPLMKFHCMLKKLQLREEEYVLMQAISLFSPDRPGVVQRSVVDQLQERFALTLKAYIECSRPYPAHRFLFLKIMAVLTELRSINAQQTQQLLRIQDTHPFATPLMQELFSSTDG
In short: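 Cell-based rPXR activation assay: rPXR cells, 2,000 per well, rested 5hr at 37 C, then exposed to compounds in DMSO for 24 hr at 37 C. Luciferase activity read by One-Glo luminescence after 30 min at room temperature.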

[19] = molecular target: Nuclear receptor subfamily 1 group I member 2 (Homo sapiens) (UniProt O75469); assay: CYP3A4 induction through human pregnane X receptor (PXR) by small molecules, qHTS assay (AID 1346984); note: nearly all actives have a fitted effect of over 40% in size
In short: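 DPX-2 reporter cells; 24h cpd, 37C; Luciferin-IPA 3uM final x3h; One-Glo 30 min RT; lumi read.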

[20] = molecular target: Nuclear receptor subfamily 1 group I member 2 (Homo sapiens) (UniProt O75469); assay: Human pregnane X receptor (PXR) activation by small molecules, qHTS assay (AID 1346985); note: nearly all actives have a fitted effect of over 40% in size
In short: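 DPX-2 cells (HepG2 co-transfected with a PXR response element and a CYP3A4-promoter luciferase construct) were seeded at 2,000 per well, rested 5 hr at 37C, then exposed to DMSO-dissolved compounds for 24 hr. Activation was read as luciferase luminescence.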
% is set by controls: 0 for no effect and ±100 for the full control effect.

Cc1ccc([N+](=O)[O-])cc1Cl
active: Potency [13] 61.9 µM
inactive: Potency [1] | Potency [2] | Potency [3] | Potency [4] | outcome [5] | outcome [6] | outcome [7] | Potency [8] | Potency [9] | Potency [10] | outcome [11] | Potency [12]

O=C1CCCCC1C1CCCCC1 (configuration not stated)
inactive: Potency [1] | Potency [2] | Potency [3] | Potency [4] | Potency [14] | outcome [5] | outcome [6] | outcome [15] | Potency [8] | Potency [9] | Potency [16] | Potency [10] | outcome [11] | Potency [12] | Potency [13]

C/C(=N\O)[C@@H](C)NCC(C)(C)CN[C@H](C)/C(C)=N/O
inactive: Potency [1] | Potency [2] | Potency [3] | Potency [4] | Potency [14] | outcome [5] | outcome [6] | outcome [15] | Potency [8] | Potency [16] | Potency [10] | outcome [11] | Potency [12] | Potency [13]

OCCN(CCO)CCN(CCO)CCO
inactive: Potency [1] | Potency [2] | Potency [3] | Potency [14] | outcome [5] | outcome [6] | outcome [7] | outcome [15] | Potency [8] | Potency [9] | Potency [16] | Potency [10] | outcome [11] | Potency [13]

CC1=CC(=O)CC(C)(C)C1=O
inactive: Potency [1] | Potency [2] | Potency [3] | Potency [17] | Potency [14] | outcome [5] | outcome [6] | outcome [7] | Potency [8] | Potency [9] | Potency [16] | outcome [11] | Potency [12]
active: Potency [13] 62.4 µM

C[C@@H]1CN(c2c(F)c(F)c3c(=O)c(C(=O)O)cn(C4CC4)c3c2F)C[C@H](C)N1
inactive: activity change, negative = inhibition [1] -7.61% [at 19 µM] | activity change, negative = cytotoxicity [2] 0.208% [at 19 µM] | activation [3] 4.11% [at 19 µM] | activity change, negative = inhibition [4] 6.07% [at 18.9 µM] | viability change, negative = cytotoxic [5] 0.903% [at 15.8 µM] | activity change, negative = cytotoxicity [6] -0.146% [at 15.8 µM] | activity, negative = inhibition [15] -3.72% [at 10.5 µM] | activation [8] 0.0488% [at 11.8 µM] | activity change, negative = cytotoxicity [10] 0.544% [at 19 µM] | caspase-3/7 activation [11] 0.203% [at 19 µM] | activity change, negative = cytotoxicity [12] 0.129% [at 19 µM] | activation [13] -4.26% [at 19 µM] | max activation [18] -2.98% | Potency [19] | Potency [20]

NCCCN1CCN(CCCN)CC1
inactive: Potency [1] | Potency [2] | Potency [3] | Potency [4] | Potency [14] | outcome [5] | outcome [6] | outcome [15] | Potency [8] | Potency [9] | Potency [16] | Potency [10] | outcome [11] | Potency [13]

O=[N+]([O-])c1nccn1CO[C@@H](CO)[C@H](O)CO
inactive: Potency [1] | Potency [2] | Potency [3] | Potency [4] | Potency [14] | outcome [5] | outcome [6] | outcome [15] | Potency [8] | Potency [9] | Potency [16] | Potency [10] | outcome [11] | Potency [12] | Potency [13]

C[C@]12CCC(=O)C=C1CC[C@@H]1[C@@H]2CC[C@@]2(C)[C@H]1CC[C@]2(O)C(=O)CO
active: Potency [3] 8.41 µM
inactive: Potency [1] | Potency [2] | Potency [17] | outcome [5] | outcome [6] | outcome [7] | Potency [8] | Potency [9] | Potency [16] | Potency [10] | outcome [11] | Potency [13] | max activation [18] 14.2% | Potency [19] | Potency [20]

O=c1[nH]cnc2c1ncn2[C@@H]1O[C@H](CO)[C@@H](O)[C@H]1O
inactive: Potency [1] | Potency [2] | Potency [3] | Potency [17] | Potency [14] | outcome [5] | outcome [6] | outcome [7] | outcome [15] | Potency [8] | Potency [9] | Potency [16] | outcome [11] | Potency [12] | Potency [13] | max activation [18] -2.07% | Potency [19] | Potency [20]
active: Potency [10] 1.06 µM

CC(C)Nc1nc(N)nc(Cl)n1
inactive: Potency [1] | Potency [2] | Potency [3] | Potency [4] | Potency [14] | outcome [5] | outcome [6] | outcome [15] | Potency [8] | Potency [16] | Potency [10] | outcome [11] | Potency [13]
